# Laboratory results taken from PubChem BioAssay (NCATS).
# A number with no mark means an inactive call. Inconclusive results are not listed. Where a call stands in place of a potency, no number is given. The source made the active and inactive calls. Unless noted, the call rests on the fitted dose curve; in most records, active means well fitted curve in the direction sought with a large enough effect; inconclusive means small, poorly fitted or top-dose-only effect, or another doubt; inactive means no such curve, though single readings can be large; an effect the other way counts as inactive or inconclusive.
# Columns and labels:
# [1] = AP1 Signaling Pathway (AID 357; active means well fitted curve in either direction with a large enough effect, not every such curve was filed as active;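 further: ME-180 reporter cells stimulated with EGF at its EC50 level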); conditions: ME-180 AP-1-bla reporter, EGF-induced, beta-lactamase ratio, 5 h; at 7.69 µM (top of the series) unless noted
# In short: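 Cells are seeded overnight, exposed to compound titrations and an EC50 level of EGF for 5 hours at 37 °C, then loaded with CCF4 dye for 2.5 hours. Beta-lactamase activity under the AP-1 element is read as a blue/green ratio.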
# [2] = biological target: Cytochrome P450 1A2 (Homo sapiens) (UniProt P05177); assay: p450-cyp1a2 (AID 410; calls by dose curve; further: potency means the concentration at half of the fitted maximal effect)
# In short: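 Luminescent readout of luciferin formed from Luciferin-ME by human CYP1A2; data normalized against complete inhibition by 57 uM furafylline. Enzyme 20nM, substrate 100uM at Km, 100mM KPO4 buffer, 60 min reaction at room temperature.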
# [3] = NFAT Signaling Pathway (AID 444; active means well fitted curve in either direction with a large enough effect, not every such curve was filed as active;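 further: carbachol stimulus at about its EC50 of 1 µM final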); conditions: Jurkat NFAT-bla M1, carbachol, beta-lactamase ratio, 5 h; at 7.69 µM (top of the series) unless noted
# In short: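 Jurkat cells carrying an NFAT-driven β-lactamase reporter and co-transfected muscarinic M1 receptor were treated with compound plus carbachol (1 uM final, an EC50 level) for 5 h at 37 °C. CCF4 loading followed for 1 h at RT; 460/530 nm ratio gave %activity.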
# [4] = Stat Signaling Pathway (AID 446; active means well fitted curve in either direction with a large enough effect, not every such curve was filed as active;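 further: ME-180 cervical cancer cells given 40 pM IL-6 alongside compound; SIE-controlled beta-lactamase reporter measured as 460/530 nm FRET emission ratio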); conditions: ME-180 SIE beta-lactamase reporter, IL-6 stimulated, 5 h; at 7.69 µM (top of the series) unless noted
# In short: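 ME-180 SIE-bla cells; overnight plating; cpd + IL-6 40 pM, 5 h, 37 C; LiveBLAzer 2.5 h RT; 460/530 nm emission ratio. Normalized to 300 pM IL-6 and 125 nM JAK inhibitor controls.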
# [5] = biological target: Glucocorticoid receptor (Homo sapiens) (UniProt P04150); assay: GR-GFP Redistribution (AID 450;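 active means compounds whose dose series gives a full or clear partial fitted curve of increased nuclear translocation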; further: potency means the concentration at half of the fitted maximal effect); conditions: U2OS GR-GFP nuclear translocation, laser cytometry, 2 h
# [6] = biological target: Glucocorticoid receptor (Homo sapiens) (UniProt P04150); assay: GR-EFC Redistribution (AID 451; calls by dose curve; further: potency means the concentration at half of the fitted maximal effect); conditions: CHO-K1 GR-EFC translocation, beta-gal luminescence, 2 h
# In short: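 CHO-K1 cells stably expressing nuclear-localized β-gal enzyme acceptor and GR fused C-terminally to the enzyme donor fragment; ligand-driven nuclear translocation restores β-gal by complementation. Compounds titrated up to 46 uM final, 2 h at 37 °C; luminescence read.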
# [7] = biological target: Mitogen-activated protein kinase 10 (Mus musculus) (UniProt Q61831); assay: JNK3 AlphaScreen Assay (AID 530; active means well fitted curve in either direction with a large enough effect, not every such curve was filed as active;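 further: kinase came from lysate of stimulated human HepG2 cells; signal reports phosphorylation of biotinylated GST-cJun 1-79 at Ser73 with 10 µM ATP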)
# In short: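 Inhibitors reduce antibody binding to phosphorylated biotin-cJun, lowering AlphaScreen luminescence. Lysates from HepG2 cells pre-activated by IL-1beta plus TNF-alpha supplied JNK3; compounds were titrated.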
# [8] = biological target: 3',5'-cyclic-AMP phosphodiesterase 4B (Homo sapiens) (UniProt Q07343); assay: qHTS Assay for Inhibitors of PDE-IV (AID 607; active means well fitted activation curve with a large enough effect in the main read-out, with a control signal flat, not every such curve was filed as active)
# In short: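 ACTOne HEK293 cells carry a modified cAMP-gated CNG channel and express endogenous PDE4; plated 1000 cells/well, compounds up to 22.9 uM final. Membrane-potential dye fluorescence (ex 535/em 590) was read; parental cells received 10 uM forskolin + 100 uM RO 20-1724.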
# [9] = biological target: Guanine nucleotide-binding protein G(i) subunit alpha-1 (Homo sapiens) (UniProt P63096); assay: qHTS Assay for Inhibitors of RGS12 GoLoco Motif Activity (Green Fluorophore) (AID 879);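 further: negative values mean loss of peptide binding seen as reduced polarization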
# In short: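 Fluorescence polarization assay: 50 nM Gαi1 with 10 nM FITC-labeled RGS12 GoLoco peptide in 10 mM Tris pH 7.5, 150 mM NaCl, 0.1 mM GDP, 0.05% NP40, 10 min at room temperature with compound.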
# [10] = qHTS Assay for Identification of Small Molecule Antagonists for NFkB Signaling Pathway (AID 895; active means well fitted inhibition curve with a large enough effect in the signal ratio, with a control signal flat, not every such curve was filed as active; the % refers to the signal ratio)
# In short: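 NFkB-bla ME-180 cervical carcinoma cells with beta-lactamase reporter under NFkB response element; compounds added, then TNF alpha at 10 pM final (EC50), 5 h at 37 C. LiveBLAzer substrate 2 h, room temperature; emission 460/530 nm at 405 nm excitation.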
# [11] = qHTS Assay for Identification of Small Molecule Agonists for Thrombopoietin (TPO) Signaling Pathway (AID 917)
# In short: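 Activators of TPO signaling were sought in murine Ba/F3 cells transfected with the human receptor, using a luciferase gene driven by the Glycoprotein IIb promoter; 24-hr compound exposure at 37 C alongside 26 pM TPO, in IL-3-free medium.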
# [12] = biological target: Muscarinic acetylcholine receptor M1 (Rattus norvegicus) (UniProt P08482); assay: qHTS Assay for Antagonists of Acetylcholine Muscarinic M1 Receptor: Measurement of IP-One Response (AID 944); further: nearly all actives have a fitted effect of over 75% in size
# In short: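 M1-CHO (rat), 2000 cells/well, overnight recovery; cpd 10 min; carbachol EC80 (200 nM), 30 min, HEPES buffer + 50 mM LiCl pH 7.4; IP-One HTRF, Ex 337, Em 620/665 nm.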
# [13] = biological target: Pyruvate kinase (Leishmania mexicana) (UniProt Q27686); assay: qHTS Validation Assay for Inhibitors of Leishmania Mexicana Pyruvate Kinase (AID 945)
# In short: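 Pyruvate kinase activity of E451W LmPYK (0.2 nM) was followed as ATP output after 1 h at room temperature with 0.5 mM PEP and 0.1 mM ADP, detected by PKLight luminescence.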
# [14] = biological target: Pyruvate kinase PKM (Homo sapiens) (UniProt P14618); assay: qHTS Assay for Activators of Human Muscle Pyruvate Kinase (AID 954; active means well fitted curve in the direction sought with a large enough effect, not every such curve was filed as active)
# In short: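 Luminescence from a luciferase ATP-detection/stop reagent reported PKM2 activity. Reactions contained 0.1 nM purified human enzyme, 0.5 mM PEP, 0.1 mM ADP and 7 mM MgCl2 at pH 7.2, run 1 h at RT.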
# [15] = biological target: Alpha-galactosidase (Coffea arabica) (UniProt Q42656); assay: Counterscreen for Glucocerebrosidase Inhibitors: qHTS Assay for Coffee Bean alpha-Galactosidase at pH 4.5 (AID 957)
# In short: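 Coffee bean alpha-galactosidase 2 nM, substrate 4-MU-alpha-Gal 80 uM, pH 4.5 citrate/Tween-20, 20 min RT. Cpd titration 0.7 nM–77 uM. Stop pH 10, fluorescence 365/440 nm; Hill-equation AC50.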
# [16] = biological target: Alpha-galactosidase A (Homo sapiens) (UniProt P06280); assay: Counterscreen for Glucocerebrosidase Inhibitors: qHTS Assay for Human alpha-Galactosidase at pH 4.5 (AID 992)
# In short: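 Enzyme at 2 nM final was combined with compound (0.7 nM to 77 uM) and 80 uM 4-methylumbelliferyl alpha-D-galactopyranoside in 50 mM citric acid, 0.005% Tween-20, pH 4.5. After 20 min at room temperature, fluorescence was read (Ex 365/Em 440 nm); AC50 came from Hill fits.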
# [17] = biological target: alpha-glucosidase (Oryza sativa, rice) (UniProt Q653V4); assay: Counterscreen for Glucocerebrosidase Inhibitors: qHTS Assay for Rice alpha-Glucosidase at pH 5.0 (AID 997)
# In short: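 Rice alpha-glucosidase (4 nM final) with 400 uM 4-methylumbelliferyl-alpha-D-glucopyranoside in citrate buffer pH 5.0, 20 min at room temperature, stopped at pH 10; fluorescence 365/440 nm, compounds 0.7 nM–77 uM, AC50 from Hill fits.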
# [18] = biological target: Alpha-galactosidase (Coffea arabica) (UniProt Q42656); assay: Counterscreen for Glucocerebrosidase Inhibitors: qHTS Assay for Coffee Bean alpha-Galactosidase at pH 5.9 (AID 998)
# In short: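 Green coffee bean enzyme (2 nM final) was incubated with compounds (0.7 nM–77 uM) and 4-methylumbelliferyl alpha-D-galactopyranoside (80 uM) in citrate buffer pH 5.9, 20 min at room temperature. High-pH stop; fluorescence 365/440 nm; AC50 from Hill fits.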
# [19] = biological target: Cytochrome P450 3A4 (Homo sapiens) (UniProt P08684); assay: qHTS Assay for Activators of Cytochrome P450 3A4 (AID 885); further: nearly all actives have a fitted effect of over 65% in size
# In short: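 20nM CYP3A4 + 25uM Luciferin-PPXE (=KM), 200mM KPO4; cpd 10 min RT; NADPH regen, 60 min RT; stop w/ detection buffer, 20 min; luminescence. Normalized to 57 uM ketoconazole.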
# [20] = biological target: Cytochrome P450 2C9 (Homo sapiens) (UniProt P11712); assay: qHTS Assay for Inhibitors and Substrates of Cytochrome P450 2C9 (AID 883); further: nearly all actives have a fitted effect of over 60% in size
# In short: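 A luminogenic readout tracked human CYP2C9 (10nM) converting deoxyluciferin (100uM, at KM) in 25mM KPO4 during 60 min at 37C with regenerated NADPH. Values normalized to 57uM sulphaphenazole as complete inhibition.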
# [21] = biological target: Cytochrome P450 2D6 (Homo sapiens) (UniProt P10635); assay: qHTS Assay for Inhibitors and Substrates of Cytochrome P450 2D6 (AID 891); further: nearly all actives have a fitted effect of over 60% in size; further: potency means the concentration at half of the fitted maximal effect;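 on activity change, negative = inhibition: luciferin methyl ether substrate demethylated by CYP2D6 with NADPH regeneration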
# In short: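 Human CYP2D6 (5 nM) with 30 uM Luciferin-ME EGE (at Km) in 100 mM KPO4, compound preincubated 10 min, then NADPH regeneration system for 60 min at room temperature. Luciferin read by luminescence; normalized to 1.43 uM quinidine.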
# [22] = biological target: Cytochrome P450 2C19 (Homo sapiens) (UniProt P33261); assay: qHTS Assay for Inhibitors and Substrates of Cytochrome P450 2C19 (AID 899); further: nearly all actives have a fitted effect of over 60% in size
# In short: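 NADPH-dependent conversion of Luciferin-H EGE (10uM, at KM) by 5nM enzyme in 50mM KPO4, 60 min at 37C following 10 min compound preincubation. Stopped with luciferin detection buffer; luminescence read after 20 min.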
# [23] = qHTS Assay for Identification of Small Molecule Agonists for Hypoxia Response Element Signaling Pathway (AID 914; active means well fitted activation curve with a large enough effect in the signal ratio, with a control signal flat, not every such curve was filed as active; the % refers to the signal ratio); conditions: ME-180 (cervical carcinoma) HRE-bla reporter, beta-lactamase ratio, CoCl2, 17 h; stronger effect = higher value
# In short: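 Compounds in a titration series were added to ME-180 reporter cells alongside an EC50 level of CoCl2. After 17 hours, beta-lactamase activity was read as the 460nm/530nm emission ratio of CCF4, giving AC50 values.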
# [24] = biological target: Muscarinic acetylcholine receptor M1 (Rattus norvegicus) (UniProt P08482); assay: qHTS Assay for Antagonists of Acetylcholine Muscarinic M1 Receptor: Kinetic Measurement of Intracellular Calcium Response (AID 943);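 further: Fluo-4 calcium signal as peak divided by basal fluorescence over 4 min; nearly all actives have a fitted effect of over 75% in size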
# In short: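 Rat M1-CHO cells, 2000/well, overnight → Fluo-4 no-wash dye with probenecid, 1 h 37C → compound 10 min, room temp → basal read 6 s → carbachol EC80 (100 nM) → 4 min kinetic read; peak/basal.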
# Muscarinic acetylcholine receptor M1 (Rattus norvegicus), sequence (P08482 whole entry, looked up): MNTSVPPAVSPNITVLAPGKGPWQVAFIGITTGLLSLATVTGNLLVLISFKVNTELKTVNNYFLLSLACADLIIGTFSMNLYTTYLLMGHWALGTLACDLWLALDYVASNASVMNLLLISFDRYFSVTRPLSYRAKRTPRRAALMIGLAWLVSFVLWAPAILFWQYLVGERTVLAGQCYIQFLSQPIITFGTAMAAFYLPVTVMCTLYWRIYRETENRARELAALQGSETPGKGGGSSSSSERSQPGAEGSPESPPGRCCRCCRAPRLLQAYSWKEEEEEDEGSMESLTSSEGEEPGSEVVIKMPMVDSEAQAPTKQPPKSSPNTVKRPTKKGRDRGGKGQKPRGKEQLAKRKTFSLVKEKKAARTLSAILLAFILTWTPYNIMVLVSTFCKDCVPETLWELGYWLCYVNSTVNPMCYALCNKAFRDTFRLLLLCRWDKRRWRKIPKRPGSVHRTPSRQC
# Pyruvate kinase (Leishmania mexicana), sequence (Q27686 2-499 E452W): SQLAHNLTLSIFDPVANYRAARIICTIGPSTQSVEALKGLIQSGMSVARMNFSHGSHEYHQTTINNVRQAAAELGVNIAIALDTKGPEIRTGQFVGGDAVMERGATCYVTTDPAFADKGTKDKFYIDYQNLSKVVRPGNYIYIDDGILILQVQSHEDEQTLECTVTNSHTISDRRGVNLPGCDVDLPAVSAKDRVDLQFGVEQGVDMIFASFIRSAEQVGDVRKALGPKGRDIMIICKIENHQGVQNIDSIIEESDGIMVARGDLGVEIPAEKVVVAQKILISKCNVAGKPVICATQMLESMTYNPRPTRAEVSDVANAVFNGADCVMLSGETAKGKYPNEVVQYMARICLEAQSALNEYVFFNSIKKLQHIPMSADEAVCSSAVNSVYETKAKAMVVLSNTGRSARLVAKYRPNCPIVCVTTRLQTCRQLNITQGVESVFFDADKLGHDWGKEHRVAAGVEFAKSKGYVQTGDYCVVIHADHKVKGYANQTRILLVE
# Pyruvate kinase PKM (Homo sapiens), sequence (P14618 whole entry, looked up): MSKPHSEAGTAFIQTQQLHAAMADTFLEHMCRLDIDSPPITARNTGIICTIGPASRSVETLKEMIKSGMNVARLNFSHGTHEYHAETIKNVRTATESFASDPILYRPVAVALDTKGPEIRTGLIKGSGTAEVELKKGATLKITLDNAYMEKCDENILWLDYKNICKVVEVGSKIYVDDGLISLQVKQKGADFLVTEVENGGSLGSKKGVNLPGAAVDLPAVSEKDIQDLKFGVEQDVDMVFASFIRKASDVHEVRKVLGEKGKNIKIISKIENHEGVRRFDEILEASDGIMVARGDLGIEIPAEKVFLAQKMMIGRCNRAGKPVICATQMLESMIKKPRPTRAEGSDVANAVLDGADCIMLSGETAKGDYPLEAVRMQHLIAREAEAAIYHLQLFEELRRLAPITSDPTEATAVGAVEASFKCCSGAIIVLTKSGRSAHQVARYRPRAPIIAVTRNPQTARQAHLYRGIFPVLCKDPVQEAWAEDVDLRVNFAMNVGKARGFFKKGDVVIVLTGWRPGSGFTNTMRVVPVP
# Glucocorticoid receptor (Homo sapiens), sequence (P04150 whole entry, looked up, the tested form may be a part): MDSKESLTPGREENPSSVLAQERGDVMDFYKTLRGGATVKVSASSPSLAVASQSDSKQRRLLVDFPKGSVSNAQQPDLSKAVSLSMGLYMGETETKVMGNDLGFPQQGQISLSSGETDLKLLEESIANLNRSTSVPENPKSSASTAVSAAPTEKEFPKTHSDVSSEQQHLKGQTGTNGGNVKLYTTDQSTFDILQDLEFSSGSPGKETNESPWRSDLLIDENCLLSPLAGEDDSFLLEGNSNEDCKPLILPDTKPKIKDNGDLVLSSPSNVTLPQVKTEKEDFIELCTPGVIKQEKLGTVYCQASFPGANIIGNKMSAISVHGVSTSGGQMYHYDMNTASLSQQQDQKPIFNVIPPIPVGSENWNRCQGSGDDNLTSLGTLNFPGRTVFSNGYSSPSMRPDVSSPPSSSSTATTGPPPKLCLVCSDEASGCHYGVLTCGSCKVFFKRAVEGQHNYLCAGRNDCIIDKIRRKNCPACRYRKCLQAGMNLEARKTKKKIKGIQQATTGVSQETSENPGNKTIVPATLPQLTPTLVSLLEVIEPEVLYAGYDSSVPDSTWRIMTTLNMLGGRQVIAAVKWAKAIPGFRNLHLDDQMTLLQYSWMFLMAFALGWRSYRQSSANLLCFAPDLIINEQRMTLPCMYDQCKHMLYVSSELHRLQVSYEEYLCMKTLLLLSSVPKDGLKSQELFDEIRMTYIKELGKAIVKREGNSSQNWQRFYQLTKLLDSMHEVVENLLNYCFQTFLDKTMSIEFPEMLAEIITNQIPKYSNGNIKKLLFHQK
# Guanine nucleotide-binding protein G(i) subunit alpha-1 (Homo sapiens), sequence (P63096 whole entry, looked up): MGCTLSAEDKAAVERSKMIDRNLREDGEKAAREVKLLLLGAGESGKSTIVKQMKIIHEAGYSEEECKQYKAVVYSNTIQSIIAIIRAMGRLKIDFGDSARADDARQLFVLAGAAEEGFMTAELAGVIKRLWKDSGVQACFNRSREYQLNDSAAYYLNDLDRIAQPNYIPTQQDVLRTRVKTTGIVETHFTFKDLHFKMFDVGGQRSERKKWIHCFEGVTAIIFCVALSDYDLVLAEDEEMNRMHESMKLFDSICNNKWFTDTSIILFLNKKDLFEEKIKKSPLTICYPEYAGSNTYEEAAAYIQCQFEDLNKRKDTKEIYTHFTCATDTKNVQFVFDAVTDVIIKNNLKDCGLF
# Alpha-galactosidase A (Homo sapiens), sequence (P06280 whole entry, looked up): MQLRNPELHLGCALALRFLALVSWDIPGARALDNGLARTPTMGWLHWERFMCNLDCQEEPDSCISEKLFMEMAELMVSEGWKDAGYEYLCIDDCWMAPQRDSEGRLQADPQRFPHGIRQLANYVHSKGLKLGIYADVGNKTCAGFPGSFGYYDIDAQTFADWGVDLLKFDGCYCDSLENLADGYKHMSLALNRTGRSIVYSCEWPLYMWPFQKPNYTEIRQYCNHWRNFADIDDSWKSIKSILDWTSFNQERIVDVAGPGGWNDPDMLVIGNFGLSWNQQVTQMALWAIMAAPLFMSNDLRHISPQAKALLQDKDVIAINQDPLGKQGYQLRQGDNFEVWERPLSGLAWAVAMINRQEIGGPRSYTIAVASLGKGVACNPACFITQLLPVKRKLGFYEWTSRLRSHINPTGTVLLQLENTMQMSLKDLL
# Alpha-galactosidase (Coffea arabica), sequence (Q42656 whole entry, looked up): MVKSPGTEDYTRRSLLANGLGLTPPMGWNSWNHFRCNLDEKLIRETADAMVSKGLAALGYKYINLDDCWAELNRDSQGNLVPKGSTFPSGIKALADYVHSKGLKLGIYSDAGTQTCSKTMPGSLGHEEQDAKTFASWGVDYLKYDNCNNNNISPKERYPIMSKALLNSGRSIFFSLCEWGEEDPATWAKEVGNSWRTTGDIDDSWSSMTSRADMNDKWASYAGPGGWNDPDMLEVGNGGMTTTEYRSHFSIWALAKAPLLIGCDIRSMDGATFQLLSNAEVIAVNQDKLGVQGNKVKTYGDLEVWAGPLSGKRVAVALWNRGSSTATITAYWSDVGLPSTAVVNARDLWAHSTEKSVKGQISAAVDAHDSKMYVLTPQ
# 3',5'-cyclic-AMP phosphodiesterase 4B (Homo sapiens), sequence (Q07343 whole entry, looked up): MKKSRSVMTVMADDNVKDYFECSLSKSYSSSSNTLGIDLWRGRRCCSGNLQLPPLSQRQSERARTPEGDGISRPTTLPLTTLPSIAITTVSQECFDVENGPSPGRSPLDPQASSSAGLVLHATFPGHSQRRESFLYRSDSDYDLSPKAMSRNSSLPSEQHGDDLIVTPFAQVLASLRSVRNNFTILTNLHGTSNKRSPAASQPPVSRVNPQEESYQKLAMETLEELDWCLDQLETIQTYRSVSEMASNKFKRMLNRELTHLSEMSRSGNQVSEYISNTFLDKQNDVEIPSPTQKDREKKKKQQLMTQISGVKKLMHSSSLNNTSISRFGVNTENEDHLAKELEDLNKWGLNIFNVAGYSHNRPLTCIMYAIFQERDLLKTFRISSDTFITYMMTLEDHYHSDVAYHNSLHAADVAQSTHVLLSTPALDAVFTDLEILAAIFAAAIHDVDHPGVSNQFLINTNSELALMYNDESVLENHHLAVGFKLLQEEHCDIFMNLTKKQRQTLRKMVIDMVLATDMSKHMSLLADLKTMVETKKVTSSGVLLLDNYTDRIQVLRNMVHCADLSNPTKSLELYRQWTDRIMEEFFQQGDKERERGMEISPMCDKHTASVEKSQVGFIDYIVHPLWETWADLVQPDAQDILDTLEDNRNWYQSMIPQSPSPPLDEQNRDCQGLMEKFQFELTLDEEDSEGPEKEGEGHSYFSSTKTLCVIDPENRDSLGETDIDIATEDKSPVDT
# Cytochrome P450 1A2 (Homo sapiens), sequence (P05177 whole entry, looked up): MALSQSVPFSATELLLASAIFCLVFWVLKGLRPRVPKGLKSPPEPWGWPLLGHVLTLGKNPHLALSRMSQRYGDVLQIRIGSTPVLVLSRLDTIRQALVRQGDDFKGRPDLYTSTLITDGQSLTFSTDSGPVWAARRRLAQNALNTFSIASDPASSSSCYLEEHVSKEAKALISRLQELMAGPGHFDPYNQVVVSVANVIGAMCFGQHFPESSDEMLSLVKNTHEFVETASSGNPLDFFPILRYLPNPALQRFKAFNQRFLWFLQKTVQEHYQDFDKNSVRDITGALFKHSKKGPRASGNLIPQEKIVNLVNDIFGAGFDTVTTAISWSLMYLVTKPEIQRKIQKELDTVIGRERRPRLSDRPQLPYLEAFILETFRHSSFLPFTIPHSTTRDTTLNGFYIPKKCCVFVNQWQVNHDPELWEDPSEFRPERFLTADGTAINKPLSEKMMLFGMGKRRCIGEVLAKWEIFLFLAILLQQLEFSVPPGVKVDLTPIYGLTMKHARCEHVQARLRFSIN
smiles,measurement,setting,value
COC(=O)[C@H](N)CCCN=C(N)N[N+](=O)[O-],"activity change, negative = inhibition",[1],-2.03% [at 38 µM]
same,Potency,[2],inactive
same,"activity change, negative = inhibition",[3],13% [at 38 µM]
same,"activity, negative = inhibition",[4],3% [at 38 µM]
same,Potency,[5],> 46 µM
same,Potency,[6],> 46 µM
same,Potency,[7],inactive
same,outcome,[8],inactive
same,outcome,[9],inactive
same,Potency,[10],inactive
same,outcome,[11],inactive
same,Potency,[12],inactive
same,outcome,[13],inactive
same,outcome,[14],inactive
same,outcome,[15],inactive
same,outcome,[16],inactive
same,outcome,[17],inactive
same,outcome,[18],inactive
COc1cc([C@@H](O)CN)ccc1O,"activity change, negative = inhibition",[1],-3.13% [at 38 µM]
same,Potency,[2],inactive
same,"activity change, negative = inhibition",[3],6.77% [at 38 µM]
same,Potency,[5],> 46 µM
same,Potency,[6],> 46 µM
same,Potency,[7],inactive
same,outcome,[8],inactive
same,outcome,[9],inactive
same,outcome,[11],inactive
same,Potency,[12],inactive
same,outcome,[13],inactive
same,outcome,[14],inactive
same,outcome,[15],inactive
same,outcome,[16],inactive
same,outcome,[17],inactive
same,outcome,[18],inactive
C[N+]1(C)CCc2cc3c(cc2[C@@H]1[C@@H]1OC(=O)c2c1ccc1c2OCO1)OCO3,"activity change, negative = inhibition",[1],-3.72% [at 38 µM]
same,Potency,[2],inactive
same,"activity change, negative = inhibition",[3],-11.8% [at 38 µM]
same,"activity, negative = inhibition",[4],13.3% [at 38 µM]
same,Potency,[5],> 46 µM
same,Potency,[6],> 46 µM
same,outcome,[8],inactive
same,outcome,[9],inactive
same,Potency,[19],inactive
same,Potency,[10],inactive
same,outcome,[11],inactive
same,outcome,[13],inactive
same,outcome,[14],inactive
same,outcome,[15],inactive
same,outcome,[16],inactive
same,outcome,[17],inactive
same,outcome,[18],inactive
O=C(Nc1cc[c]([Sb](=[O])([OH])[OH])cc1)c1ccccc1,"activity change, negative = inhibition",[1],-1.71%
same,Potency,[2],5.01 µM (active)
same,"activity change, negative = inhibition",[3],23.1%
same,"activity, negative = inhibition",[4],-1.59%
same,Potency,[5],> 46 µM
same,Potency,[6],> 9.22 µM
same,"activity change, negative = inhibition",[7],-0.0598% [at 11.4 µM]
same,outcome,[8],inactive
same,"activity change, negative = inhibition",[20],2.5% [at 11.4 µM]
same,Potency,[21],inactive
same,Potency,[22],inactive
N[C@H](Cn1ccc(=O)[nH]c1=O)C(=O)O,"activity change, negative = inhibition",[1],-6.11% [at 38 µM]
same,Potency,[2],inactive
same,"activity change, negative = inhibition",[3],-2.89% [at 38 µM]
same,"activity, negative = inhibition",[4],4.92% [at 38 µM]
same,Potency,[5],> 46 µM
same,Potency,[6],> 46 µM
same,outcome,[8],inactive
same,outcome,[9],inactive
same,Potency,[21],3.98 µM (active)
same,Potency,[10],inactive
same,activation,[23],10.5%
same,outcome,[11],inactive
same,Potency,[24],inactive
same,outcome,[13],inactive
same,outcome,[14],inactive
same,outcome,[15],inactive
same,outcome,[16],inactive
same,outcome,[17],inactive
same,outcome,[18],inactive
